VCAM1 TNFa pot: potentiators of TNFa-induced VCAM1 expression, primary screen, imaging, HUVEC, TNFa stimulus, immunofluorescence; HUVEC TNFa-stimulated VCAM-1 immunofluorescence, high-content imaging; scaled per plate to unstimulated/TNFa-only wells; AID 808, 2007; actives 0.19% (n = 93,000); activation, % at 2 µM;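 active means activation above the screen mean plus 3 SD, with well images confirming the hit on visual review, cut at about 28% in these data, passing the limit was not always enough; inconclusive means activation above that limit but images do not confirm it; inactive means activation not above that limit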;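 further: signal is the number of cytoplasmic VCAM-1 stained grains per positive cell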
VCAM1 pot conf: potentiators of TNFa-induced VCAM1 expression, confirmation, imaging, HUVEC, triplicate retest | activation, % at 2 µM | 230 tested, under 10 active | HUVEC TNFa-stimulated VCAM-1 immunofluorescence imaging | shares compounds with VCAM1 TNFa pot;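 active means activation above 30% in triplicate retests at 2 µM, then confirmed by visual review of the well images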;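 further: scaled per plate between unstimulated and TNFa-stimulated DMSO control wells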
* hit, by the source's call; ? = inconclusive. Only a selection was taken, and hits are over-represented in it overall.

SMILES | VCAM1 TNFa pot | others
O=C(COC(=O)Cc1cccc(C(F)(F)F)c1)NCC1CCCO1 (centres undefined) | 2
O=C(NCc1ccco1)c1ccc(S(=O)(=O)c2cccc(S(=O)(=O)N3CCOCC3)c2)cc1 | ? | VCAM1 pot conf=-21
CCN(CC)C(=O)CSc1nc(N)c(C#N)c(-c2cccs2)c1C#N | -13
CCOC(=O)/C(=C\c1cccnc1)C(=O)c1cc(C(C)=O)c(Nc2ccccc2)s1 | -54
O=C(Nc1cccc2ccccc12)N1CCc2ccccc2C1 | -3
CCN1CCCC1CNC(=O)Cn1cnc2sc(C)c(S(=O)(=O)N3CCC(C)CC3)c2c1=O (centres undefined) | 48* | VCAM1 pot conf=-2
O=C(CN1CCC(n2nnc3ccccc32)CC1)Nc1ccc2c(c1)CCC2 | ? | VCAM1 pot conf=-14
Cc1ccc(S(=O)(=O)c2c(C)cc(C)nc2Oc2cccc(C(F)(F)F)c2)cc1 | -6
COC(=O)C1=C(C(=O)OC)SC(=C2C(=S)C(C)(C)N(C(=O)CC(C)C)c3ccccc32)S1 | -8
O=C(Cc1ccccc1)Nc1ccc2oc(-c3cccnc3)nc2c1 | 2
Cn1c(SCC(=O)CC(=O)Nc2ccccc2)nnc1-c1ccc(O)cc1 | -8
Cc1ccccc1NC(=O)Cn1nc(C(F)(F)F)cc1C1CC1 | 54* | VCAM1 pot conf=-9
COC(=O)c1ccccc1NC(=O)c1cc(-c2ccc(OC)c(OC)c2)on1 | 1
COC(=O)c1cc(NC(=O)CCc2c(C)nc3ncnn3c2C)cc(C(=O)OC)c1 | 8
COc1ccccc1NS(=O)(=O)CC12CCC(CC1=O)C2(C)C (centres undefined) | -2
Cc1cc2n(n1)SC(Nc1cc(Cl)ccc1Cl)N2 (centres undefined) | -21
O=S(=O)(Cc1cc(Sc2ccc(Cl)cc2)nc(-c2ccccc2)n1)c1ccccc1 | 50* | VCAM1 pot conf=-20
Oc1ccc(-n2cnnn2)cc1 | -5
Cc1nc(-c2cccnc2)sc1C(N)=O | -4
O=C(N/C=C/c1ccc(Cl)cc1)NCc1ccc(Cl)cc1 | 10
CN(C)c1oc(-c2ccccc2Cl)nc1C#N | 41* | VCAM1 pot conf=5
Cc1ccc(NC(=O)CCN2C(=O)CSC2=O)cc1 | -9
CC(C)(C)C(=O)/C(=C\c1cccc([N+](=O)[O-])c1)n1cncn1 | -90
O=C(CCc1ccccc1)Nc1ccc(N2CCOCC2)c(Cl)c1 | -5
CCOC(=O)C1=C(CSc2nc3c(cc2C#N)CN(C)CC3)OC(N)=C(C#N)C1c1ccccc1 (centres undefined) | -96
SMILES | VCAM1 TNFa pot | others
COc1ccc(C(C)(C)C)cc1S(=O)(=O)N1CCN(C)CC1 | -93
CCOc1ccccc1N1CCN(C(=O)c2cccc(-c3ccc(O)cc3)c2)CC1 | -44
CCOc1nc(-c2ccccc2)ccc1-c1noc(COC)n1 | ? | VCAM1 pot conf=-10
CN(C)c1oc(-c2cccs2)nc1C#N | 0
O=C(CSc1nc2ccccc2[nH]1)c1ccc2c(c1)OCO2 | 3
CNC(=O)c1ccccc1S(=O)(=O)c1ccccc1C#N | 5
COc1ccc(-c2nc(-c3cccc(C)c3)no2)cc1OC | 54* | VCAM1 pot conf=-17
C=CCSc1nnc2c(n1)OC=Nc1ccccc1-2 | 14
COC(=O)CSC1=C(C#N)C(c2ccc(F)cc2)CC(=O)N1 (centres undefined) | 32* | VCAM1 pot conf=-17
Cn1c(/C=N/n2cnnc2)nc2ccccc21 | ? | VCAM1 pot conf=-6
CCCC(C(=O)NC1CCCC1)N(CCCN1CCOCC1)C(=O)c1snc(C(N)=O)c1N (centres undefined) | -78
Clc1ccc2nc(C3CCN(Cc4nnnn4C4CCCCC4)CC3)[nH]c2c1 | 60* | VCAM1 pot conf=-4
Cc1nnsc1C(=O)Nc1cccc(Cl)c1Cl | 1
CCOC(=O)C(CCCOc1ccc(C(C)CC)cc1)C(=O)OCC (centres undefined) | 4
COc1nc(C)nc2c1ccc1ccccc12 | -6
CCN(CC)S(=O)(=O)c1ccc(C(=O)NCCCN=C2NS(=O)(=O)c3ccccc32)cc1 | -48
CC(=O)Oc1oc(-c2ccccc2)nc1/C=N/c1ccccn1 | 89* | VCAM1 pot conf=-4
CCCc1nn(-c2ccccc2)c2c1C(c1cccs1)C(C#N)=C(N)O2 (centres undefined) | 8
CCOC(=O)c1c(N)sc(-c2ccccc2)c1C | 45* | VCAM1 pot conf=-10
COc1ccc(-c2nc(C#N)c(NCCCN(C)C)o2)cc1OC | -97
Cn1c(-c2ccc(C=O)s2)nc2ccccc21 | 0
Cc1cccc(CCNC(=O)CN(C)S(=O)(=O)c2ccc3c(c2)c(=O)n(C)c(=O)n3C)c1 | -1
C=CCNc1oc(-c2ccc(OC)cc2)nc1C#N | 45* | VCAM1 pot conf=-10
COC(=O)CCCC[C@@H]1SC[C@@H](NC(=O)OC)[C@@H]1NC(=O)OC | -7
CCOC(=O)COc1ccc2c(c1)C(=O)CC1(CCCCC1)O2 | 3
SMILES | VCAM1 TNFa pot | others
CCOc1nc(-c2ccncc2)nc2ccccc12 | 43* | VCAM1 pot conf=-9
c1ccc(SCc2nc3ccccc3[nH]2)nc1 | 13
O=C(NC(Cc1ccccc1)C(=O)O)c1ccc(S(=O)(=O)N2CCCCC2)cc1 (centres undefined) | -4
CC1(C)Cc2ccccc2C(=NCCCCCC(=O)O)N1 | 33
CCOC(=O)c1c(C)c(C(=O)N2CCc3ccccc3C2)c(C)n1CC | 7
COc1ccc(C)cc1NC(=O)COC(=O)C1CC1 | 56* | VCAM1 pot conf=-14
Cc1cc(C(=O)CN2C(=O)c3ccccc3C2=O)c(C)n1C1CC1 | 129* | VCAM1 pot conf=-14
CCOC(=O)c1ccc(NC(=O)COc2cc(=O)n(CC)c3ccccc23)cc1 | 0
CCCCCn1nc(C)c2c(C)cc(=O)[nH]c21 | 17
CCOC(=O)N1CCN(/C=C(\C#N)c2nc3ccccc3s2)CC1 | -10
CCOC(=O)c1cccc(NC(=O)CN2C(=O)C3C4C=CC(C4)C3C2=O)c1 (centres undefined) | 3
COc1ccccc1N(CC(=O)Nc1cccnc1)S(=O)(=O)c1ccccc1 | 8
CCOc1ccccc1CNS(=O)(=O)c1ccc2c(c1)oc(=O)n2C | -8
O=C(Nc1ccc2c(c1)CCC2)c1cnccn1 | 6
COc1ccc(/C=N/N=C2/NC(=O)C(c3ccccc3)(c3ccccc3)S2)cc1 | -6
O=c1[nH]c(NCc2ccco2)nnc1Cc1ccccc1Cl | -8
CC(C)(C)c1ccc(/C=C/C(=O)NC2=NCCS2)cc1 | -10
Cc1ccc(-c2cc(=O)[nH]c3ccccc23)cc1 | 18
CN1C(=O)CC(N2CCN(Cc3ccc(Cl)cc3)CC2)C1=O (centres undefined) | 10
COc1ccc(S(=O)(=O)N(C)CC(=O)NCc2cccnc2)cc1Cl | -1
O=C(COc1cccc(C(F)(F)F)c1)Nc1ccc(S(=O)(=O)N2CCCC2)cc1 | -17
COc1ccc(NC(=O)CCC(=O)Nc2nnc(C(F)(F)F)s2)c(OC)c1 | -16
CC(C)NC(=O)CSc1nnc(-c2ccc(C(C)(C)C)cc2)n1C | ? | VCAM1 pot conf=-15
CC1CCN(C(=S)c2ccccc2O)CC1 | -5
Cc1onc(-c2ccccc2Cl)c1C(=O)Nc1sc2c(c1C(N)=O)CCC(C)C2 (centres undefined) | 6
Cc1ccc(S(=O)(=O)CCc2nc3ccccc3s2)cc1C | 8
COC(=O)c1cccc(Cn2nnc3ccccc3c2=O)c1 | 12
O=C1C/C(=C/NCc2ccccc2)C(=O)N1 | 26
COc1ccc(CCNC(=O)NC23CC4CC(CC(C4)C2)C3)cc1OC | 9
CCOC(=O)N1CCC(n2c(=S)[nH]c3cc(OC)c(OC)cc3c2=O)CC1 | 1
